# According to the supplement of paper PMC11732987, “Enantioselective OTUD7B fragment discovery through chemoproteomics screening and high-throughput optimisation” (Communications Chemistry, 2025):
# Unmarked numbers belong to inactive results.
# Experiments:
# Test in all cases: log2 ratio of Biotin-Ahx-Ub-VS probe labelling (fragment/DMSO); higher = less target engagement (more negative = stronger competition), active = hit call of the paper (q ≤ 0.05, log2 ratio ≤ -1)
# Conditions in all cases: compound concentration: 200 uM; treatment time: 3 h
# OTUD6B = target: T1, OTUD6B (UniProt Q8N6M0)
# T1 sequence (whole entry): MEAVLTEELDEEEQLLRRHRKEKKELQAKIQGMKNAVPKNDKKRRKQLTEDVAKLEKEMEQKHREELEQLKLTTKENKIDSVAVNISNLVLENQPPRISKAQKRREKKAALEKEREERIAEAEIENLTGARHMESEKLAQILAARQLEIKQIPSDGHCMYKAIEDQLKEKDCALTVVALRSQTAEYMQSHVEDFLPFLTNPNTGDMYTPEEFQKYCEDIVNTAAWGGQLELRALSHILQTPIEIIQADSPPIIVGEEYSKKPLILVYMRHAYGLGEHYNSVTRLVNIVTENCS
# Procedure, shortened: (§1)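 HEK293T lysate, 495 µg per sample in Tris/CHAPS/IGEPAL buffer with protease inhibitors, was treated in triplicate with fragment at 200 µM or vehicle for 3 h and then with Biotin-Ahx-Ub-VS at 0.5 µM final for 1 h. Labelled DUBs were NeutrAvidin-enriched, digested with LysC and trypsin, and run by diaPASEF LC-MS/MS. Spectronaut label-free quantities were global-median-normalised, and values are average log2 fragment/vehicle ratios by unpaired t-test on proteins with ≥2 unique peptides.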
# OTUD7B = target: T2, OTUD7B (UniProt Q6GQQ9)
# T2 sequence (whole entry): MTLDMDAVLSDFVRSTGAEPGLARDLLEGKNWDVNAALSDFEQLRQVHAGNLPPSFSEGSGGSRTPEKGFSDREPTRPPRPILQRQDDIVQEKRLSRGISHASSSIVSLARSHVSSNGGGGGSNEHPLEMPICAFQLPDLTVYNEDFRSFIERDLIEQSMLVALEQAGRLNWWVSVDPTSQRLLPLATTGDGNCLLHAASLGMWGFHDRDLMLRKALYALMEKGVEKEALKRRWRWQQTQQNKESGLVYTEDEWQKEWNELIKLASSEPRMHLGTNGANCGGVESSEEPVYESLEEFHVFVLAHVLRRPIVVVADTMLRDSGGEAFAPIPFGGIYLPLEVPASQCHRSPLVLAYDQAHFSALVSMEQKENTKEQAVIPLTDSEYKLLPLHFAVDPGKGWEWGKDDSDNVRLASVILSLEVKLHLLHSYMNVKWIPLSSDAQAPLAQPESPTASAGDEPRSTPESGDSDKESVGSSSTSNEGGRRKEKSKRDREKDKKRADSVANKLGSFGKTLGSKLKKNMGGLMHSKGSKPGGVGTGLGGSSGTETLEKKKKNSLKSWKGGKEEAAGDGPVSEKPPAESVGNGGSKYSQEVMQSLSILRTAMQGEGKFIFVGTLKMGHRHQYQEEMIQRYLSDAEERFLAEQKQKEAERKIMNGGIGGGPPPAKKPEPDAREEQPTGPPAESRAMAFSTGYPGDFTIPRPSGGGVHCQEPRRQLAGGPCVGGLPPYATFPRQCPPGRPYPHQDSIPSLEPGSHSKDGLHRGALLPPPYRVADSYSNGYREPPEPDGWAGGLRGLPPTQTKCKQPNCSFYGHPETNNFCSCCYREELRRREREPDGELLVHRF
# Procedure, shortened: as §1
# PRPF8 = PRPF8 (UniProt Q6P2Q9)
# Procedure, shortened: as §1
# PSMD7 = target: T3, PSMD7 (UniProt P51665)
# T3 sequence (whole entry): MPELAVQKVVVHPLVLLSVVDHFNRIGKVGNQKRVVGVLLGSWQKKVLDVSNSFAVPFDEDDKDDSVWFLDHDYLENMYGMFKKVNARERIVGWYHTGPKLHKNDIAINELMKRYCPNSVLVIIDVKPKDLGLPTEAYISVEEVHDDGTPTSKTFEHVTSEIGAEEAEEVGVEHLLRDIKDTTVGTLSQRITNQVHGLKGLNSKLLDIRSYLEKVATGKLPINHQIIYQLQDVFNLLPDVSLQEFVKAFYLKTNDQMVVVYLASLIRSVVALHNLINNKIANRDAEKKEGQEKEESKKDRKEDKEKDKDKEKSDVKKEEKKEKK
# Procedure, shortened: as §1
# UCHL1 = UCHL1 (UniProt P09936)
# Procedure, shortened: as §1
# UCHL3 = target: T4, UCHL3 (UniProt P15374)
# T4 sequence (whole entry): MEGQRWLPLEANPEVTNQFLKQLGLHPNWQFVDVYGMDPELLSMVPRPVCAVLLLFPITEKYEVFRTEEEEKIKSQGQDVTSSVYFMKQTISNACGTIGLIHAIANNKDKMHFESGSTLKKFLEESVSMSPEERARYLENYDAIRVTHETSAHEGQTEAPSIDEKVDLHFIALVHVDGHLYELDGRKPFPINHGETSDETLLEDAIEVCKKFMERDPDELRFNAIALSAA
# Procedure, shortened: as §1
# UCHL5 = target: T5, UCHL5 (UniProt Q9Y5K5)
# T5 sequence (whole entry): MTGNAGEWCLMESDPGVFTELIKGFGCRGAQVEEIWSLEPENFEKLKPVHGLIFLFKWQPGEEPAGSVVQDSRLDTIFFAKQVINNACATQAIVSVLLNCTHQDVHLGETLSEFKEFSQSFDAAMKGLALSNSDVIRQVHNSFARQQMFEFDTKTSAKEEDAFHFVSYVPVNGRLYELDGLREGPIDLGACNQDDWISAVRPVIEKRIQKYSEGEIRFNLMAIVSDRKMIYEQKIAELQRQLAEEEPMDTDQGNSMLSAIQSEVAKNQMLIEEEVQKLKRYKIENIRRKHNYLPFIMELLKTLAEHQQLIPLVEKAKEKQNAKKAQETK
# Procedure, shortened: as §1
# USP10 = USP10 (UniProt Q14694)
# Procedure, shortened: as §1
# USP15 = target: T6, USP15 (UniProt Q9Y4E8)
# T6 sequence (whole entry): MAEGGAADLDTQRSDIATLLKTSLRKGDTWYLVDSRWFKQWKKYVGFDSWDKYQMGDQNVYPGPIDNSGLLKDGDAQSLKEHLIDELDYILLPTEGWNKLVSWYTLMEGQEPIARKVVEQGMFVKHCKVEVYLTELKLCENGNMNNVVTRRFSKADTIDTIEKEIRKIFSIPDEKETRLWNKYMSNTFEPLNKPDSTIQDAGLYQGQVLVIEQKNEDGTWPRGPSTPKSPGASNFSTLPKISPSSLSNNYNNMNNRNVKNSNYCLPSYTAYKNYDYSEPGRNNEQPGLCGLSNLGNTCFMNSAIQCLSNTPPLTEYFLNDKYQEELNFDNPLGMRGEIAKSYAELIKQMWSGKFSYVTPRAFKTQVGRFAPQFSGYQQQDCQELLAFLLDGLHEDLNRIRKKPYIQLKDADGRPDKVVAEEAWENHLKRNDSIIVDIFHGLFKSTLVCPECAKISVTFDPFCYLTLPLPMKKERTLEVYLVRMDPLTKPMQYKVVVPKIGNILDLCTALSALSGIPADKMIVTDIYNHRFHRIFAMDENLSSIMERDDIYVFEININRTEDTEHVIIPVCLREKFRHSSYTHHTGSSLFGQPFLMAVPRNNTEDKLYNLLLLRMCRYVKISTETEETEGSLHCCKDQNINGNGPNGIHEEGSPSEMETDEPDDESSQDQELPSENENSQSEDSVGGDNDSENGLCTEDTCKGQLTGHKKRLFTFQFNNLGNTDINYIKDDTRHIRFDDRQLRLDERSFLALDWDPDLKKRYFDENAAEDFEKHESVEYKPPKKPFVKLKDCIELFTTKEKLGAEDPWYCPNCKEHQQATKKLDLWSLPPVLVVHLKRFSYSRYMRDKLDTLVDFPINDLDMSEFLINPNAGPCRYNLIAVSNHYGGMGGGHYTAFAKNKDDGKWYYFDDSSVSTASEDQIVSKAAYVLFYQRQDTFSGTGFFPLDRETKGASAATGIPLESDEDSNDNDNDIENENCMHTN
# Procedure, shortened: as §1
# USP16 = USP16 (UniProt Q9Y5T5)
# Procedure, shortened: as §1
# Sequence of UCHL1 (P09936 whole entry, looked up): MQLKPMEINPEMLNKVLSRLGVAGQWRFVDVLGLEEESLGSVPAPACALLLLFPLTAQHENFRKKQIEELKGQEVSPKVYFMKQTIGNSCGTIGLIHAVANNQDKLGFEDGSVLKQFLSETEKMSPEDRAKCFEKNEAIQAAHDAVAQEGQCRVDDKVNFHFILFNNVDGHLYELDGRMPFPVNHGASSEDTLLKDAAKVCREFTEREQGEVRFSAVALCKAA
# Sequence of USP10 (Q14694 whole entry): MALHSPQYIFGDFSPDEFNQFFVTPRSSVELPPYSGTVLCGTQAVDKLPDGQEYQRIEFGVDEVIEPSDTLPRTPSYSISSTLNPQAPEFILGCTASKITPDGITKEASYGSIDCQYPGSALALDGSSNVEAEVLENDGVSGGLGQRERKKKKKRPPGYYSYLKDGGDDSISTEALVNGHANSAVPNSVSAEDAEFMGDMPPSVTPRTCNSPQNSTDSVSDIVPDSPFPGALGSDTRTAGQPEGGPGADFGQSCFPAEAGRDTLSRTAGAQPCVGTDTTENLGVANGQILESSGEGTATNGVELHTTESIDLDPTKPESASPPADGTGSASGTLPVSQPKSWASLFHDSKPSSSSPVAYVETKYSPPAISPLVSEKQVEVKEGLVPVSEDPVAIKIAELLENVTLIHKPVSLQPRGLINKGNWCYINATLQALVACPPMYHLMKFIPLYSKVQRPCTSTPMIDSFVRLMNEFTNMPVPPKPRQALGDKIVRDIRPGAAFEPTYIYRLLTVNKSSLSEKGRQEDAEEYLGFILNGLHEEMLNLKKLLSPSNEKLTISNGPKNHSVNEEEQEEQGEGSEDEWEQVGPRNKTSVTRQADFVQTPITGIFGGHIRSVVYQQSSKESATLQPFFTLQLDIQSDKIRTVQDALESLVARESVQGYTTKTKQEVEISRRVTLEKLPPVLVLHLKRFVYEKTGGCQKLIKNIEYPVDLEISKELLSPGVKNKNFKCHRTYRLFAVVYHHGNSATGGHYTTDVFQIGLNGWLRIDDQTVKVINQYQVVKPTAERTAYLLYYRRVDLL
# Sequence of USP16 (Q9Y5T5 whole entry, looked up): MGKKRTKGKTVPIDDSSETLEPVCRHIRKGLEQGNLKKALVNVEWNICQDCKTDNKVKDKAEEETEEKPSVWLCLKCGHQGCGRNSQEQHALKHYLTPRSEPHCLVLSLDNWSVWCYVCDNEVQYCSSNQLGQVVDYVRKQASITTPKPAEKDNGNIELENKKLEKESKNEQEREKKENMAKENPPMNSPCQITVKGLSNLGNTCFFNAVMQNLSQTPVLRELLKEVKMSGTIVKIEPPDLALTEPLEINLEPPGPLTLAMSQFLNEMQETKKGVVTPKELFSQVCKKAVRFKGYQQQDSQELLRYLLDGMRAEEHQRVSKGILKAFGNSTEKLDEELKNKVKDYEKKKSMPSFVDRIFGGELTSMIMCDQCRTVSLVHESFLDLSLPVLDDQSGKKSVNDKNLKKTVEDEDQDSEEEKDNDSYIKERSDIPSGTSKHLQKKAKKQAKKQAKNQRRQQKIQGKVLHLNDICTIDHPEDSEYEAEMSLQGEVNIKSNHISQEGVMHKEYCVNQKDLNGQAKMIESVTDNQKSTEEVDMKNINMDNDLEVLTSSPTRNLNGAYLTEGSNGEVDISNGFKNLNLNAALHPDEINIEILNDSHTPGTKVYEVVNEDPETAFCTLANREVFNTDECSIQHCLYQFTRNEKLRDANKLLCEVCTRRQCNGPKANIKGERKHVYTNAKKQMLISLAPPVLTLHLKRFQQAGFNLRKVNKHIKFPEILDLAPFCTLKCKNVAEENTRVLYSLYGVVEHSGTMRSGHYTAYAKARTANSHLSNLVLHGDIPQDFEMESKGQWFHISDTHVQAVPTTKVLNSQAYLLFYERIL
smiles,measurement,setting,value
O=C(CCl)N1CCN2C(=O)CCC2C1 (stereo not given),log2 ratio of Biotin-Ahx-Ub-VS probe labelling,OTUD6B,-0.158
same,log2 ratio of Biotin-Ahx-Ub-VS probe labelling,OTUD7B,-0.49
same,log2 ratio of Biotin-Ahx-Ub-VS probe labelling,PRPF8,-0.164
same,log2 ratio of Biotin-Ahx-Ub-VS probe labelling,PSMD7,-0.288
same,log2 ratio of Biotin-Ahx-Ub-VS probe labelling,UCHL1,-1.64 (active)
same,log2 ratio of Biotin-Ahx-Ub-VS probe labelling,UCHL3,0.118
same,log2 ratio of Biotin-Ahx-Ub-VS probe labelling,UCHL5,-0.0709
same,log2 ratio of Biotin-Ahx-Ub-VS probe labelling,USP10,-0.195
same,log2 ratio of Biotin-Ahx-Ub-VS probe labelling,USP15,-0.15
same,log2 ratio of Biotin-Ahx-Ub-VS probe labelling,USP16,0.00152
